# HT1080NT lethal: kills 2HG-producing HT-1080-NT fibrosarcoma cells | HT-1080-NT fibrosarcoma viability, CellTiter-Glo ATP luminescence, 48 h | Potency, µM (top dose mostly 46.1 µM), usual class: cytotoxic | 360,000 compounds, 1.6% hits;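 further: NT is the 2HG producing partner of a matched IDH1 knockdown line; nearly all actives have a fitted effect of over 55% in size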
#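 Compounds were tested in concentration-response format on HT-1080-NT cells for 48 hours at 37 degrees C. Cell viability came from CellTiter-Glo luminescence; curves were classified by r2, response magnitude and activity.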
# HT1080 IDH1KD tx: toxicity to HT-1080 IDH1 knockdown cells (counter line); HT-1080 IDH1 knockdown viability, ATP luminescence, 48 h; Potency, µM (titrated, usually from 46.1 µM), usual class: cytotoxic; 360,000 compounds, 2% hits; AID 686971
#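 % activity derives from luminescence (CellTiter-Glo), normalised to DMSO and no-cell wells. HT-1080-IDH1KD cells, 750/well, had 48 h compound exposure at 37 °C.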
# DT40 TDP1 CPT: DT40-hTDP1 cell growth loss with CPT | chicken DT40 Tdp1-/-;hTDP1 cells + 20 nM CPT, ATP luminescence, 48 h | Potency, µM (doses to about 46.2 µM), most hits filed as inhibitors | 420,000 compounds, 12% hits; further: nearly all actives have a fitted effect of over 55% in size
#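 Chicken DT40 Tdp1-/- cells complemented with human TDP1, 400 cells/well, exposed to compounds plus 20 nM camptothecin for at least 48 h at 37 C; viability read as ATP content by CellTiter-Glo luminescence.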
# TDP1 cell noCPT: qHTS for Inhibitors of human tyrosyl-DNA phosphodiesterase 1 (TDP1): qHTS in cells in absence of CPT. DT40 Tdp1-/- hTDP1 cells, no CPT, ATP luminescence, 48 h. 420,000 compounds, 15% hits. Potency, µM (top dose mostly 46.2 µM), usual class: inhibitors; further: nearly all actives have a fitted effect of over 55% in size
#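 Growth kinetics read by CellTiter-Glo luminescence after ≥48 hr at 37 °C. Cells: DT40 Tdp1-/- stably carrying human TDP1, 400 per well, compound exposure in the absence of CPT (DMSO vehicle).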
# IL1B secr inh: inhibitors of inflammasome signaling (IL-1 beta secretion); THP-1 LPS/ATP IL-1B secretion, AlphaLISA, 16 h; active compounds read low; activity change, % at 57.5 µM; 360,000 compounds, 4.7% hits; in the data active means activity change below about -50%; inconclusive means mostly about -30% to -49%
#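 THP-1 cells pretreated 1 hr with compounds (up to 57.5 uM final), then stimulated with LPS (250 ng/mL final) plus ATP (1.25 mM final); secreted IL-1B measured by AlphaLISA after 16 hr, decreased signal indicating inhibition.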
# Hits are given with their value; – = inactive; ? = inconclusive; · = no result shown. This is a sample that favours compounds with a hit; in the whole collection about 19% have one here. Unless noted, the call rests on the fitted dose curve; in most records, active means well fitted curve in the direction sought with a large enough effect; inconclusive means small, poorly fitted or top-dose-only effect, or another doubt; inactive means no such curve, though single readings can be large; an effect the other way counts as inactive or inconclusive.
SMILES,HT1080NT lethal,HT1080 IDH1KD tx,DT40 TDP1 CPT,TDP1 cell noCPT,IL1B secr inh
CCc1nc(NC(C)(C)C)c2cnn(-c3ccccc3)c2n1,?,?,?,18µM,–
O=C(COc1ccccc1)Nc1ccccc1C(=O)OCc1cc(=O)n2nc(C3CC3)sc2n1,·,·,–,?,·
C[C@H](c1ccccc1)N1C[C@@H](COCc2ccccc2)Oc2cc(N3CCC[C@@H]3CO)ccc2S1(=O)=O,–,?,?,21µM,–
O=c1[nH]c(SCc2ccccc2)ncc1S(=O)(=O)c1ccccc1,–,–,–,–,·
O=C(COc1ccccc1)NC(=S)Nc1ccc(Br)cn1,–,–,–,–,–
CCC(=O)NC1=C(Nc2ccc(N)cc2)C(=O)c2ccccc2C1=O,–,–,?,8.2µM,–
O=C(CCC1CCN(C(=O)C2CC=CCC2)CC1)Nc1ccccc1 (stereo not given),–,–,?,21µM,–
COc1ccc(C(=O)C(Sc2nnc(C)c(=O)[nH]2)c2ccc(OC)cc2)cc1 (stereo not given),–,–,–,–,–
Cc1noc(C)c1C(=O)N1CCC[C@@]2(CCN(c3ccccc3)C2)C1,·,·,–,?,·
O/N=C(/c1ccccc1)c1cc2cc(Br)cc(Br)c2o1,?,?,–,?,-85.3
O=C(Nc1ccc(N2CCCC2)cc1)c1cccc(-c2cc3ccccc3oc2=O)c1,–,–,16µM,23µM,–
CC(=O)Nc1c(-c2ccccc2)nc2ccc(Cl)cn12,–,–,–,–,–
Cc1ccc(Cl)cc1NC(=O)c1ccc2snnc2c1,·,·,–,–,·
CCOc1ccc(S(=O)(=O)NCc2ccncc2)cc1NC(=O)c1ccccc1F,?,23µM,–,1.5µM,–
Clc1cccc(CNc2ccn3nc(-c4ccc(OCCN5CCOCC5)cc4)cc3n2)c1,16µM,?,8.2µM,12µM,–
O=C1NC[C@H](CCCCN2C[C@H](Cc3ccccc3)N(CCc3ccc(O)cc3)C(=O)C2=O)N(CCc2ccc(O)cc2)C1=O,–,?,–,–,–
CCOC(=O)[C@]12CCCC=C1N(Cc1ccco1)C(=O)[C@H](CC(=O)NCc1ccccc1)C2,–,–,–,–,–
COc1ccc(CNC(=O)O[C@@H]2C[C@H]3C(=O)N(c4ccccc4)C(=O)[C@H]3[C@@]3(CN(S(=O)(=O)c4ccc(C)cc4)C[C@H]3C)[C@@H]2O)cc1OC,–,–,?,26µM,-64
Cc1ccc(C(=O)c2cn(Cc3ccccc3F)c3cc4c(cc3c2=O)OCO4)cc1,·,·,?,20.6µM,·
COc1ccc(-n2c(NNC(C)=O)nc3sc4c(c3c2=O)CCCC4)cc1,–,–,3.26µM,4.11µM,–
CC1Cc2ccccc2N1C(=O)CSc1nnc(Cc2ccccc2)n1CCc1ccccc1 (stereo not given),–,–,?,23µM,–
Cc1ccc2[nH]c(=O)c(C3C(C#N)=C(N)Oc4c3ccc3cccnc43)cc2c1 (stereo not given),–,?,20.6µM,20.6µM,?
COc1cccc(N(C(=O)c2snc(C(N)=O)c2N)C(C(=O)NCC2CCCO2)c2ccc(F)cc2)c1 (stereo not given),–,–,?,?,–
NC(=O)c1cccc(-c2ccnc3c2CC(C(=O)Nc2cccc(C(F)(F)F)c2)O3)c1 (stereo not given),?,?,18µM,18µM,–

# Bioassay records as filed in PubChem.
